Source: PubChem BioAssay (National Center for Advancing Translational Sciences (NCATS))
D1 antagonist: antagonists of human D1 dopamine receptor | P21728 | HEK293 TREx D1 cells, calcium flux, dopamine EC80; hits give low values | activity change, negative = inhibition, % at 10 µM | hit rate 3.2% among 360,000; in the data active = activity change below about -30%; also: % is scaled to controls: 0 for no effect and ±100 for the full control effect
Target sequence (P21728 whole entry, looked up): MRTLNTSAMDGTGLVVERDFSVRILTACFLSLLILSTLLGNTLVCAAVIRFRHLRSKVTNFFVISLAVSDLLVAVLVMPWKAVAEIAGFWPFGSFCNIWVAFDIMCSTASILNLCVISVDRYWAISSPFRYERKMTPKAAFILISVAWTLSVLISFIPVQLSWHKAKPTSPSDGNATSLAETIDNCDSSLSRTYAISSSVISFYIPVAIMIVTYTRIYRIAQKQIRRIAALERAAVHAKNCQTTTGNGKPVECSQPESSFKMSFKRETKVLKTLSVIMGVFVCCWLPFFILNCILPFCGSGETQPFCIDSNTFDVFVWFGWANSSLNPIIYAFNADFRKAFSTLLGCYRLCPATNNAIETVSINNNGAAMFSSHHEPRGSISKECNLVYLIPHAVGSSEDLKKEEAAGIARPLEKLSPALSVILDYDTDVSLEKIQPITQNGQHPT
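Allosteric or orthosteric antagonism assessed as attenuation of the calcium response to EC80 dopamine, added 180 s after compound, in induced HEK293 Trex D1 cells loaded with no-wash calcium dye.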
DRD3 antagonist: antagonists of human D3 dopamine receptor. max response, negative = inhibition, %. D3R cells, DiscoveRx beta-arrestin luminescence, antagonist mode; hits give low values. AID 652054. P35462. hit rate 2.5% among 360,000; in the data active = max response below about -50%; inconclusive = no clear call, values can overlap the other calls; also: % is scaled to controls: 0 for no effect and ±100 for the full control effect
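Cells expressing the human receptor were seeded at 1500 cells/well, incubated overnight at 37 degrees C in 5% CO2, then exposed to library compounds with dopamine controls for 90 minutes at 37 degrees C before luminescent detection.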
D1 potentiator: human D1 dopamine receptor positive modulation. P21728. HEK293 TREx D1 cells, calcium flux, dopamine EC20 potentiation. hit rate 0.036% among 360,000. AID 504651. potentiation, % at 10 µM; in the data active = potentiation above about 30%; also: 0% is about no effect
D3 ag: agonists of human D3 dopamine receptor; max activation, %; hit rate 0.58% among 410,000; D3R DiscoveRx beta-arrestin cells, luminescence, 90 min; in the data active = max activation above about 30%; also: 0% is about no effect
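Agonist-mode cell screen: cells plated at 1500/well and incubated overnight at 37 °C, then exposed to library compounds for 90 min at 37 °C. Detection reagent was added for 30–60 min at room temperature, and luminescence was read.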
D1 agonist: human D1 receptor agonism; AID 504660; activation, % at 2 µM; hit rate 1% among 360,000; P21728; HEK293 T-REx D1 cells, calcium flux, agonist mode; in the data active = activation above about 30%; also: 0% is about no effect
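Inducible HEK293 T-REx D1 cells, force-coupled to calcium signalling, were plated at 4000 cells/well with tetracycline and held overnight at 30 C. After no-wash calcium dye loading, compound-evoked calcium rise over 180 s flagged agonists.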
Starred values were filed as active, the others as inactive; ? = inconclusive; / = no result shown. Only some compounds are listed: those with a hit (about 6.1% of all), similar ones and a draw of the others.

SMILES	D1 antagonist	DRD3 antagonist	D1 potentiator	D3 ag	D1 agonist
Cc1ccc(-n2nnc3c(sc4nc(C)c(C)cc43)c2=O)cc1Cl	2	/	0	-3	0
COc1ccc(C(=O)/C=C/c2ccc(N(C)C)cc2)c(OC)c1	4	14	-5	4	295*
CC1(C)CC(=O)c2cc(-c3nc(-c4ccccc4)cs3)c(=O)[nH]c2C1	11	/	2	4	0
Nc1nonc1-n1nnc(C(=O)N/N=C/c2ccccc2)c1CSc1ccc(Cl)cc1	-46*	-19	-7	1	6
CCOc1ccccc1N1CCN(Cc2ccc(OC)c(OC)c2)CC1	-22	0	-3	-5	5
COc1ccc(S(=O)(=O)c2nnn(-c3ccc(C(C)C)cc3)c2C)cc1	-16	/	-4	5	9
O=C(Nc1csc([N+](=O)[O-])c1)Nc1ccccc1Cl	-31*	-4	-9	8	13
CCN(CC)CCCNC(=O)c1nn(C)c2c1CSc1ccccc1-2	-2	/	0	-18	1
Cn1cc(C(=O)Nc2ccc3c(c2)CCC3)cn1	-31*	10	-4	-3	1
COC(=O)c1ccc(CSc2ccc3nnc(-c4cccc(F)c4)n3n2)o1	-30*	-5	0	-2	-1
CC(=O)c1ccc(-c2nc3ccccc3n2C)o1	18	7	6	0	-1
CC(=O)c1cccc(N2C(=O)CN(S(C)(=O)=O)CC2(C)C(=O)NC2CCCC2)c1 (stereo unspecified)	4	/	-1	-4	0
Cc1ccccc1CN1CCN(S(C)(=O)=O)CC1	-4	?	0	-2	0
Cc1ccc(S(=O)(=O)NCC2CCC(C(=O)NCc3cccnc3)CC2)cc1 (stereo unspecified)	-32*	-9	-7	-6	2
COc1ccc(NCC(O)Cn2cnc3c2c(=O)n(C)c(=O)n3C)cc1 (stereo unspecified)	6	14	4	-2	2
CCC(C)(C)c1ccc(OCC(=O)Nc2ccncc2)cc1	-16	14	-11	-1	45*
CCc1ccccc1NC(=O)CN1C(=O)CCn2nc(-c3cccn3C)cc21	-9	/	-1	4	4
CC(C)(C)C(=O)Nc1cccc(C(=O)OCc2cc(=O)n3nc(C4CCCCC4)sc3n2)c1	-6	/	0	0	1
CC(=O)c1ccc(N2CCN(S(=O)(=O)c3ccc4c(c3)CC(C)N4C(C)=O)CC2)cc1 (stereo unspecified)	-48*	-1	-4	7	11
Cc1ccc2ccc(C(Nc3cccc(C(F)(F)F)c3)c3cccnc3)c(O)c2n1 (stereo unspecified)	-4	-127*	8	-18	4
CCN(CC)S(=O)(=O)c1ccc(C)c(NC(=S)NC2CCCCC2)c1	-80*	-18	-6	-3	16
Cc1cnc(NC(=O)c2c(-c3ccccc3)noc2C)s1	-34*	8	-6	-2	-1
CCN(CC)C(=O)CSC1=Nc2ccccc2C2=NC(c3ccccc3)C(=O)N12 (stereo unspecified)	1	-62*	9	0	-1
C[C@@H](NC(=O)c1nc[nH]c1C(=O)N[C@@H](Cc1ccccc1)C(=O)OCc1ccccc1)c1ccccc1	-17	?	-1	14	2
CCc1ccc(-c2cc(C)no2)cc1S(=O)(=O)NCCc1ccc(OC)c(OC)c1	-36*	-21	0	-11	6
SMILES	D1 antagonist	DRD3 antagonist	D1 potentiator	D3 ag	D1 agonist
COc1ccc(NC(=O)N2CCN(c3cccc(C(F)(F)F)c3)CC2)cc1OC	-6	-12	-10	-4	14
CN=C(NC)NCc1ccccc1	/	/	/	2	/
c1ccc(-c2ccccc2OCCN2CCCC2)cc1	-19	-63*	-12	-23	7
CCOc1ccccc1CNC(=O)c1ccc(Cn2c(SCc3ccccc3)nc3cccnc32)cc1	13	/	3	-11	7
COC(=O)c1ccc(C2Nc3c(C)cccc3-c3cc(C)nn32)cc1 (stereo unspecified)	3	/	-8	8	0
N#CC1=C(N)Oc2cc(O)c(Cl)cc2C1c1cccnc1 (stereo unspecified)	7	-15	2	2	60*
Cn1c(=O)c(Nc2ccc(Cl)cc2)c2c3c(cccc31)C(=O)c1ccccc1-2	4	?	7	-16	78*
COc1cc2c(c(OC)c1OC)-c1c(cc3c(c1OC)OCO3)C1OC2[C@@H](C)[C@H]1C (stereo partly specified)	-46*	14	-2	16	2
Cc1cc(C)n2nc(SCN3C(=O)c4ccccc4C3=O)nc2n1	-33*	8	0	-4	1
CCn1c(Cc2ccccc2)nnc1SCC(=O)NC1CC1	-32*	6	1	-1	0
CC(C)c1nc2ccc(C(=O)NCCCN3CCN(c4ccccc4F)CC3)cc2o1	-29	/	-5	8	3
COc1ccc(-c2cc3nc(C)c(CCC(=O)NC(C)c4ccccc4)c(C)n3n2)c(OC)c1 (stereo unspecified)	-7	/	-1	2	-1
Cc1ccc(NC(=O)COC(=O)C2CC3C=CC2C3)cc1S(=O)(=O)N1CCCCC1 (stereo unspecified)	-21	1	9	47*	6
COc1ccccc1CN=C1NC(=O)C(CC(=O)Nc2ccc(C(C)=O)cc2)S1 (stereo unspecified)	-11	-3	-4	53*	1
Cc1c(N2C(=O)/C(=C\c3ccccc3O)SC2=S)c(=O)n(-c2ccccc2)n1C	9	-4	7	-14	6
CC(C)C(=O)NCCSc1c[nH]c2ccccc12	-87*	0	-10	-1	0
COc1ccccc1N1CCN(CCCCNC(=O)c2ccc3ccccc3c2)CC1	-54*	/	-5	/	11
COC(=O)c1ccc2nc(-c3cccc(Cl)c3)c(Cc3ccccc3OC)n2c1	/	7	/	-6	/
COCC(=O)Oc1c(Sc2ccc(C)cc2)c(C)nn1C(C)(C)C	-3	/	1	4	0
OC1(c2ccc(OC(F)F)cc2)CSC(=Nc2cccnc2)N1C1CC1 (stereo unspecified)	-30*	16	-12	4	10
Cn1nc(-c2ccccc2)cc1NS(=O)(=O)c1ccccc1	-36*	-11	-2	-7	2
Cc1ccsc1CCN1C(=O)N(c2ccc(F)cc2)C(=O)C1CC(=O)Nc1ccccc1 (stereo unspecified)	-30*	/	-4	1	4
CSc1cccc(CN2CCCC(CO)(Cc3cccc(Cl)c3)C2)c1 (stereo unspecified)	3	-3	0	0	5
CCc1ccc(CN(Cc2ccco2)c2cnc(S(C)(=O)=O)nc2C(=O)Nc2ccccc2Cl)cc1	11	/	1	-1	22
CCS(=O)(=O)N1CCCC(C(=O)NCCOC)C1 (stereo unspecified)	10	/	0	4	-2
Cc1cn2c(=O)cc(COc3cccc(NC(=O)c4ccccc4C)c3)nc2s1	-21	/	-2	-10	-2
